Data on 14 compounds can be found in PubChem BioAssay (EPA / NIEHS).

Assay [1] has as its target rat Acetylcholinesterase (AChE), Ache (gene 83817) (UniProt P37136). Put plainly: NVS_ENZ_rAChE: NovaScreen (NVS) Enzymatic Assay for rat Acetylcholinesterase (AChE) (AID 2283233). A digest of the protocol: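 Rat brain membrane acetylcholinesterase activity measured colorimetrically 0.33 h after compound addition, loss of signal relative to DMSO. Primary screen in duplicate at 25 uM; actives re-run as concentration-response with 50 uM top concentration.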

Assay [2] concerns the target human Tyrosine Protein Kinase Receptor Tie-2 (Tie2), TEK (gene 7010) (UniProt Q02763). The assay can be described thus: NVS_ENZ_hTie2: NovaScreen (NVS) Enzymatic Assay for human Tyrosine Protein Kinase Receptor Tie-2 (Tie2) (AID 2283225). A digest of the protocol:
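Recombinant human Tie2 kinase activity was read cell-free by fluorescence with electrophoretic mobility shift, 1 hour after dosing. The screen used 25 uM in duplicate, then concentration-response up to 50 uM. Signal loss was scored against DMSO.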

In assay [3] the target is rat Catechol-O-Methyl Transferase (COMT), Comt (gene 24267) (UniProt P22734). The assay can be described thus: NVS_ENZ_rCOMT: NovaScreen (NVS) Enzymatic Assay for rat Catechol-O-Methyl Transferase (COMT) (AID 2283235). An outline of the steps: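 Cell-free enzyme activity with protein extracted from rat dorsal striatum, measured by HPLC with absorbance detection. Compounds screened at 25 uM in duplicate; actives then run in concentration-response up to 50 uM, loss of signal versus DMSO.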

The target of assay [4] is rat Monoamine Oxidase, MAO-B, Central (MAOBC), Maob (gene 25750) (UniProt P19643). The assay can be described thus: NVS_ENZ_rMAOBC: NovaScreen (NVS) Enzymatic Assay for rat Monoamine Oxidase, MAO-B, Central (MAOBC) (AID 2283238). A digest of the protocol: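 MAO-B activity in rat brain tissue preparation, cell-free, measured radiometrically by scintillation counting 1.17 h after dosing. Screened in duplicate at 25 uM; actives then in concentration-response up to 50 uM. Loss of signal versus DMSO scored.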

In assay [5] the target is rat Constitutive Nitric Oxide Synthase (CNOS), Nos1 (gene 24598) (UniProt P29476). The assay can be described thus: NVS_ENZ_rCNOS: NovaScreen (NVS) Enzymatic Assay for rat Constitutive Nitric Oxide Synthase (CNOS) (AID 2283236). An outline of the steps:
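Enzyme activity in rat brain membrane preparation, read 1 h after dosing by filter-based radiometric scintillation counting. Primary screen in duplicate at 25 uM; actives (e.g., ≥30% inhibition) then run in concentration-response up to 50 uM.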

Assay [6] concerns the target rat Monoamine Oxidase, MAO-B, Peripheral (MAOBP), Maob (gene 25750) (UniProt P19643). The assay can be described thus: NVS_ENZ_rMAOBP: NovaScreen (NVS) Enzymatic Assay for rat Monoamine Oxidase, MAO-B, Peripheral (MAOBP) (AID 2283242).
Assay [7] has as its target human Vascular Endothelial Growth Factor Receptor 3 (VEGFR3), FLT4 (gene 2324) (UniProt P35916). Put plainly: NVS_ENZ_hVEGFR3: NovaScreen (NVS) Enzymatic Assay for human Vascular Endothelial Growth Factor Receptor 3 (VEGFR3) (AID 2283229). An outline of the steps: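 Cell-free recombinant VEGFR3 kinase reaction with fluorescent substrate, read 1 h after dosing by electrophoretic mobility shift separation of substrate and product. Single-concentration duplicate screen at 25 uM, then concentration-response up to 50 uM; loss of activity versus DMSO.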

Assay [8] concerns the target human Vascular Endothelial Growth Factor Receptor 2 (VEGFR2), KDR (gene 3791) (UniProt P35968). The assay can be described thus: NVS_ENZ_hVEGFR2: NovaScreen (NVS) Enzymatic Assay for human Vascular Endothelial Growth Factor Receptor 2 (VEGFR2) (AID 2283230). A digest of the protocol:
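Cell-free recombinant VEGFR2 kinase, fluorescent substrate with electrophoretic mobility-shift separation; read 1 h after dosing. Screened at 25 uM in duplicate, hits to concentration-response up to 50 uM; loss-of-signal versus DMSO.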

For assay [9], the target named is sheep Cyclooxygenase-1 (Cox1), PTGS1 (gene 443551) (UniProt P05979). Put plainly: NVS_ENZ_oCOX1: NovaScreen (NVS) Enzymatic Assay for sheep Cyclooxygenase-1 (Cox1) (AID 2283239).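 Also: actives reduce cyclooxygenase activity so potencies are for inhibitors.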 A digest of the protocol: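 Tested in duplicate at 25 uM, then in concentration series if active, against seminal vesicle extract from sheep. Enzyme activity was measured colorimetrically at 0.66 hour and normalised to DMSO.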
Sequence of sheep Cyclooxygenase-1 (Cox1), PTGS1 (gene 443551) (P05979 whole entry, looked up): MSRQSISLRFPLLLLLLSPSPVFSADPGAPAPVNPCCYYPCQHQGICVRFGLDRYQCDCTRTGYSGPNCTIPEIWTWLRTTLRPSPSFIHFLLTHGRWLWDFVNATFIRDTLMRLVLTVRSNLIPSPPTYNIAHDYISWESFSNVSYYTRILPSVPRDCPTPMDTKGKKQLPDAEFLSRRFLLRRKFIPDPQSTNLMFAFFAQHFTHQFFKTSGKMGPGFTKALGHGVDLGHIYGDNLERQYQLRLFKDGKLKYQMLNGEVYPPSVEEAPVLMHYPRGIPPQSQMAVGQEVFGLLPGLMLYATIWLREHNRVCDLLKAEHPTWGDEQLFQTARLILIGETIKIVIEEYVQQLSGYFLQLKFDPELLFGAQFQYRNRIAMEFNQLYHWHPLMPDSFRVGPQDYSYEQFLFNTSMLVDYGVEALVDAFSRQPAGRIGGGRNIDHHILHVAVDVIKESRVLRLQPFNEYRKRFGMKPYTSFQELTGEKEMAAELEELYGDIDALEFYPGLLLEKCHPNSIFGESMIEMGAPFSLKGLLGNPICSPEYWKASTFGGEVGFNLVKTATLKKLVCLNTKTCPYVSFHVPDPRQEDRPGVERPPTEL

Assay [10] has as its target human Sirtuin 1 (SIRT1), SIRT1 (gene 23411) (UniProt Q96EB6). Put plainly: NVS_ENZ_hSIRT1: NovaScreen (NVS) Enzymatic Assay for human Sirtuin 1 (SIRT1) (AID 2283219). An outline of the steps: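 Cell-free recombinant SIRT1 with a fluorescent substrate; substrate and product separated by electrophoretic mobility shift and read by fluorescence intensity, 1 h after dosing. Primary screen at 25 uM in duplicate; hits re-run in concentration-response up to 50 uM, relative to DMSO.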

Assay [11] concerns the target rat Adenylate Cyclase, Forskolin Stimulated, Adcy5 (gene 64532) (UniProt Q04400). Put plainly: NVS_ENZ_rACFSKBinding: NovaScreen (NVS) Enzymatic Assay for rat Adenylate Cyclase, Forskolin Stimulated (AID 2283232). A digest of the protocol:
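Rat forebrain membrane preparation, cell-free, read 1 h after dosing by filter-based scintillation counting. Primary screen in duplicate at 25 uM; actives (e.g. ≥30% inhibition) rerun in concentration-response up to 50 uM; fit versus DMSO.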

For assay [12], the target named is human Tropomyosin Receptor Kinase A (TRKA), NTRK1 (gene 4914) (UniProt P04629). Put plainly: NVS_ENZ_hTrkA: NovaScreen (NVS) Enzymatic Assay for human Tropomyosin Receptor Kinase A (TRKA) (AID 2283224). An outline of the steps: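 Recombinant human TrkA activity read after 1 h by fluorescence with electrophoretic mobility shift separating substrate and product. Primary screen in duplicate at 25 uM; actives were rerun in concentration-response up to 50 uM. Loss of signal versus DMSO.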
Sequence of human Tropomyosin Receptor Kinase A (TRKA), NTRK1 (gene 4914) (P04629 whole entry, looked up): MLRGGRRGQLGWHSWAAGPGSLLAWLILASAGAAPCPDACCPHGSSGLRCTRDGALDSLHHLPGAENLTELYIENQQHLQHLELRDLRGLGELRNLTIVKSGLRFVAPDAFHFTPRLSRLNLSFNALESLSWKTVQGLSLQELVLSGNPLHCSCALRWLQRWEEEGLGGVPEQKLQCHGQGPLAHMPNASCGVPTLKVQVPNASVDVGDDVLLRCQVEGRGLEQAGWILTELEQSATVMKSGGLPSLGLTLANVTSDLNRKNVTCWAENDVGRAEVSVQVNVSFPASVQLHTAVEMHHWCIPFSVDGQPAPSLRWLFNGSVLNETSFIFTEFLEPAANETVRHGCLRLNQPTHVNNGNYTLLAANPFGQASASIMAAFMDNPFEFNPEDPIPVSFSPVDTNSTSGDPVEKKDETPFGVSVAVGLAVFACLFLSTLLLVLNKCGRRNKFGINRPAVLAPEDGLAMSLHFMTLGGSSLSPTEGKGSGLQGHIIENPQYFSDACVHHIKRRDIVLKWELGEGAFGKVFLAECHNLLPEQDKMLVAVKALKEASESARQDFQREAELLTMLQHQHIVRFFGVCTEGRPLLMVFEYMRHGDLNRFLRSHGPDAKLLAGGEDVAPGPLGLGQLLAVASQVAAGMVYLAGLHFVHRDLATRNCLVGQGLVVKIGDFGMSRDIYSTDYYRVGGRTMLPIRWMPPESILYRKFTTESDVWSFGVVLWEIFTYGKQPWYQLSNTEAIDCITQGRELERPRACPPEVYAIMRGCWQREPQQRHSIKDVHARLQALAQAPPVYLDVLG

The target of assay [13] is human Vascular Endothelial Growth Factor Receptor 1 (VEGFR1), FLT1 (gene 2321) (UniProt P17948). The assay can be described thus: NVS_ENZ_hVEGFR1: NovaScreen (NVS) Enzymatic Assay for human Vascular Endothelial Growth Factor Receptor 1 (VEGFR1) (AID 2283226). An outline of the steps: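 Cell-free assay of recombinant human VEGFR1 kinase with substrate, measured 1 h after dosing; fluorescence with electrophoretic mobility-shift separation of substrate and product, referenced to DMSO; primary screen at 25 uM in duplicate, actives then run in concentration series.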

In assay [14] the target is sheep Cyclooxygenase-2 (Cox2), PTGS2 (gene 443460) (UniProt P79208). Put plainly: NVS_ENZ_oCOX2: NovaScreen (NVS) Enzymatic Assay for sheep Cyclooxygenase-2 (Cox2) (AID 2283231). An outline of the steps:
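Enzyme from ovine placenta, cell-free; colorimetric absorbance read 0.66 hour after dosing, loss of signal vs DMSO. Screened in duplicate at 25 uM, then concentration-response up to 50 uM.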

In assay [15] the target is human Sirtuin 3 (SIRT3), SIRT3 (gene 23410) (UniProt Q9NTG7). The assay can be described thus: NVS_ENZ_hSIRT3: NovaScreen (NVS) Enzymatic Assay for human Sirtuin 3 (SIRT3) (AID 2283222). A digest of the protocol:
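Cell-free enzyme assay with recombinant protein and fluorescent substrate, product separated by electrophoretic mobility shift; read 1 hour after dosing. Screened in duplicate at 25 uM, then singleton concentration-response up to 50 uM; loss of signal versus DMSO.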

Assay [16] deals with rabbit Imidazoline 2 Central (I2C), CKB (gene 100009085) (UniProt P00567). The assay can be described thus: NVS_ENZ_rabI2C: NovaScreen (NVS) Enzymatic Assay for rabbit Imidazoline 2 Central (I2C) (AID 2283228). An outline of the steps: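 Rabbit brain membranes, cell-free; readout by filter-based scintillation counting 1.5 hours after dosing, loss of signal vs DMSO. Initial duplicate test at 25 uM, then concentration-response with 50 uM top concentration.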
Sequence of rabbit Imidazoline 2 Central (I2C), CKB (gene 100009085) (P00567 whole entry, looked up): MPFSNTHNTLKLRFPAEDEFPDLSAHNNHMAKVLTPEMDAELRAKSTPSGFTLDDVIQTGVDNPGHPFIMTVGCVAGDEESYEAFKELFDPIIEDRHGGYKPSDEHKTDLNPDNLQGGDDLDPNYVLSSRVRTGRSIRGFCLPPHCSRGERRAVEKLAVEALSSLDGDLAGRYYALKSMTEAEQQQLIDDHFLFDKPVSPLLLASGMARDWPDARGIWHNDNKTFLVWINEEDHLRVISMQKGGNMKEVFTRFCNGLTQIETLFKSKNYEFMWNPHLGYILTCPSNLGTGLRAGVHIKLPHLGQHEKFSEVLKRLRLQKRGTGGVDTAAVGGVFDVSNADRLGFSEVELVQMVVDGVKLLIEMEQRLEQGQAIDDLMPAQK

Assay [17] concerns rat Monoamine Oxidase, MAO-A, Peripheral (MAOAP), gene 29253. The assay can be described thus: NVS_ENZ_rMAOAP: NovaScreen (NVS) Enzymatic Assay for rat Monoamine Oxidase, MAO-A, Peripheral (MAOAP) (AID 2283237). A digest of the protocol: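 Rat liver mitochondrial membranes served as the MAO-A source, with enzyme activity measured by radiometric scintillation counting 1.17 hours after dosing. Loss of signal was fitted against DMSO; primary screen used 25 uM in duplicate, follow-up used concentration series.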

In assay [18] the target is bovine Dopamine Receptor (DR), Non-selective Binding, DRD1 (gene 281125) (UniProt Q95136). The assay can be described thus: NVS_GPCR_bDR_NonSelective: NovaScreen (NVS) G Protein-Coupled Receptor Assay for bovine Dopamine Receptor (DR), Non-selective Binding (AID 2283241). An outline of the steps: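 Bovine striatal membranes; radioligand displacement read by filtration and scintillation counting 1 h after dosing, loss of signal vs DMSO. Screened in duplicate at 25 uM, then concentration-response for hits.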

Assay [19] concerns the target human SRC Proto-Oncogene, Non-receptor Tyrosine Kinase (SRC), SRC (gene 6714) (UniProt P12931). The assay can be described thus: NVS_ENZ_hSRC: NovaScreen (NVS) Enzymatic Assay for human SRC Proto-Oncogene, Non-receptor Tyrosine Kinase (SRC) (AID 2283223). A digest of the protocol:
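Cell-free kinase activity assay with fluorescent substrate, product separated by electrophoretic mobility shift, read 1 h after dosing. Duplicate single point at 25 uM, then concentration-response up to 50 uM; loss of signal versus DMSO.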

Where “and” joins values, the source holds several entries; their conditions need not be identical. Equal entries are not always repeated. Records with an inconclusive call do not appear. Some compounds were tested as several samples or in several runs, with calls that do not always agree. Calls of active or inactive are those of the source. The calls were made as follows: active = hit-call score of the fitted dose curve at least 0.9, where 1 is the maximum; inconclusive = response in the unintended direction; inactive = score below 0.9.

Sequence of human Vascular Endothelial Growth Factor Receptor 2 (VEGFR2), KDR (gene 3791) (P35968 whole entry, looked up): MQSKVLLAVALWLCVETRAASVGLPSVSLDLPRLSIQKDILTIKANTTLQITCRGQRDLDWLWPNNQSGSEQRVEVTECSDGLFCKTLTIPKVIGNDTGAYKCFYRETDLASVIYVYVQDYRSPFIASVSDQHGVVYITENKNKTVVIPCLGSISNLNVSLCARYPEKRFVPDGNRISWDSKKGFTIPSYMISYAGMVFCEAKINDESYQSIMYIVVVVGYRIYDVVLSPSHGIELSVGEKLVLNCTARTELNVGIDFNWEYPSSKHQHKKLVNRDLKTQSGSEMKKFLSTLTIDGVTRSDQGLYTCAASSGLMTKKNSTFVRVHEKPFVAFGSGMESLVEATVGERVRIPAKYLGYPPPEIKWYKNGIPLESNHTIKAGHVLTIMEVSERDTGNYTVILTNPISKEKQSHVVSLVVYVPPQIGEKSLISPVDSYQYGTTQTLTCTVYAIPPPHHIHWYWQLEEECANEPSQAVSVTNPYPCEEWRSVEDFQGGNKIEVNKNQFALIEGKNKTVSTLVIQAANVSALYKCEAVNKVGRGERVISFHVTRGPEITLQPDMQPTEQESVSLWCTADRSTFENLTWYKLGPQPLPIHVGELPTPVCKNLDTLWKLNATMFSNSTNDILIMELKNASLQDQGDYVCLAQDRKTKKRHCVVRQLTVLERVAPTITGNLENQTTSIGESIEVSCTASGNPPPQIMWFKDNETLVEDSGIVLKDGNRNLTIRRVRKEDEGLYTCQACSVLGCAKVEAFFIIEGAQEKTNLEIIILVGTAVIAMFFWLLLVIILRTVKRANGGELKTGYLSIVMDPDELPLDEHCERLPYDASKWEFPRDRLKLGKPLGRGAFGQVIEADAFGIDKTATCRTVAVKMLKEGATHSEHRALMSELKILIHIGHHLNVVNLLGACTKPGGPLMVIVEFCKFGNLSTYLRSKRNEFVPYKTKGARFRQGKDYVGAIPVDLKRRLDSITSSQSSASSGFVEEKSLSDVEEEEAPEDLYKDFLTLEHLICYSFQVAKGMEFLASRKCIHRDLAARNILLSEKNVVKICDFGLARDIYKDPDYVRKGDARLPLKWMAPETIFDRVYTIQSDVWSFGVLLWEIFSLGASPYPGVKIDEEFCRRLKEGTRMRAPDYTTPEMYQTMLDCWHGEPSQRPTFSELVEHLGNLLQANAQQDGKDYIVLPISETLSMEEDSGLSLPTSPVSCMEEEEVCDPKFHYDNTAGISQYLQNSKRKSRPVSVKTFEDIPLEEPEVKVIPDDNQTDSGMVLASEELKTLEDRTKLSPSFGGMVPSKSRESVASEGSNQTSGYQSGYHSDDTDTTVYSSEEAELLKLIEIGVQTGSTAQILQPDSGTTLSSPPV
Sequence of human Tyrosine Protein Kinase Receptor Tie-2 (Tie2), TEK (gene 7010) (Q02763 whole entry, looked up): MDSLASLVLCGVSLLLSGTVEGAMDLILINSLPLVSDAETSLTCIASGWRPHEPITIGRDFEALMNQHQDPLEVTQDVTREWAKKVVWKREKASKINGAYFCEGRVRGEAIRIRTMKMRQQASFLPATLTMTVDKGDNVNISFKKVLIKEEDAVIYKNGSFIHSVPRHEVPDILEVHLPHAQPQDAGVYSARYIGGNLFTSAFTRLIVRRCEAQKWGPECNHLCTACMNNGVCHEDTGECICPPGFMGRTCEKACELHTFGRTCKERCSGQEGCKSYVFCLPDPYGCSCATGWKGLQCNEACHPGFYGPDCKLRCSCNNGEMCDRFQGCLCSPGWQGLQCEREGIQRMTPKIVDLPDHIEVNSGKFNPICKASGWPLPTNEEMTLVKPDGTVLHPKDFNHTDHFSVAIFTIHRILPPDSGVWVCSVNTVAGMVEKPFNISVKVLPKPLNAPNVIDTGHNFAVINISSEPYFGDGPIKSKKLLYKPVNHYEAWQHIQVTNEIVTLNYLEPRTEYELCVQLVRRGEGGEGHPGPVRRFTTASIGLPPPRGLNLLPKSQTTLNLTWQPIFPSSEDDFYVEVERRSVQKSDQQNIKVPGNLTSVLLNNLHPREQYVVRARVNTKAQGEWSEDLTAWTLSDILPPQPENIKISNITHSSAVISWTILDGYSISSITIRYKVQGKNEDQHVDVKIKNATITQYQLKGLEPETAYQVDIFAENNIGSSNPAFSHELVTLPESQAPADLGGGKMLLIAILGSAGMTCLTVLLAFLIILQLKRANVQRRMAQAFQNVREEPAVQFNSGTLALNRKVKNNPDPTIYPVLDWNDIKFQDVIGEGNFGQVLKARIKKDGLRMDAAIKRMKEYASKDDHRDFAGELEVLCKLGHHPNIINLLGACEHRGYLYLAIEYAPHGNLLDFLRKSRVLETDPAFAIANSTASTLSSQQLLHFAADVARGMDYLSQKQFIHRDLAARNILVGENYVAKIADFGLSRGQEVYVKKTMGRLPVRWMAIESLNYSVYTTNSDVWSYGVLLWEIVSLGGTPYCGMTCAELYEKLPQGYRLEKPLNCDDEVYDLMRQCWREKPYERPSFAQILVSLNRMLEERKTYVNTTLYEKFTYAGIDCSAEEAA
Sequence of rat Acetylcholinesterase (AChE), Ache (gene 83817) (P37136 whole entry, looked up): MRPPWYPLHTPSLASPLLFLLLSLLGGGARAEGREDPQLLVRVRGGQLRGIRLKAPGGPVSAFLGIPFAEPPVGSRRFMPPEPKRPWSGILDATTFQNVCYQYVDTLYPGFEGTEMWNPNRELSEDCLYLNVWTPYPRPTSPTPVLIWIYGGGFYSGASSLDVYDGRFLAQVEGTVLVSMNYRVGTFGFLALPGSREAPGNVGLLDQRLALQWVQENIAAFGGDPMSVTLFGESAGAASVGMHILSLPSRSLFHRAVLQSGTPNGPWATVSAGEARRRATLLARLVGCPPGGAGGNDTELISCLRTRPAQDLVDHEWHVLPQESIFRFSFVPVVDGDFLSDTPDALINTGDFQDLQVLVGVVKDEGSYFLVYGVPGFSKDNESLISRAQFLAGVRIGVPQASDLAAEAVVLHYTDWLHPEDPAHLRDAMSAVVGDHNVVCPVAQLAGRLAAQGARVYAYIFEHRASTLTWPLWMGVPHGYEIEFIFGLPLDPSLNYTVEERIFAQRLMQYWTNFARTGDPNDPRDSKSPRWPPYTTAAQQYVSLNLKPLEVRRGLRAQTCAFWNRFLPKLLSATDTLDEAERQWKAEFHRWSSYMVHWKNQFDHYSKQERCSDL

As a reminder, the AC50 is the concentration at which the activity in the assay is half-maximal. As for `CC(C)N(C(=O)COc1nnc(C(F)(F)F)s1)c1ccc(F)cc1`, the AC50 in [1] is 14.2 µM (active).

For `CC(C)OC(=O)Nc1cccc(Cl)c1`, the result in assay [2], in assay [3] and in assay [4] was inactive.

Turning to `O=C1c2ccccc2C(=O)N1SC(Cl)(Cl)Cl`, the AC50 in assay [5] was 2.25 µM (active). The outcome in assay [6] was inactive.

Regarding `CC(C)(C)C(O)C(Oc1ccc(Cl)cc1)n1cncn1` (stereo unspecified), the compound was classed as inactive in assay [2], in assay [7], in assay [8] and in assay [9].

`N#Cc1c(Cl)c(Cl)c(Cl)c(C#N)c1Cl`: the outcome in [10], in assay [8] and in assay [1] was inactive. Besides, the AC50 in assay [7] is 38.7 µM (active); in assay [11], 25 µM (active).

Take `CC1(c2ccc(Oc3ccccc3)cc2)OC(=O)N(Nc2ccccc2)C1=O` (stereo unspecified): the call in [9] was inactive.

With `ClC1C(Cl)C(Cl)C(Cl)C(Cl)C1Cl` (stereo unspecified), the compound was called inactive in assay [10].

Take `O=S(=O)(O)C(F)(F)C(F)(F)C(F)(F)C(F)(F)C(F)(F)C(F)(F)C(F)(F)C(F)(F)F`: the AC50 was 36.5 µM (active) and 28.4 µM (active) in assay [12]; 8.09 µM (active) and 6.38 µM (active) and 5.3 µM (active) in assay [2]; 11.9 µM (active) and 11.4 µM (active) and 8.57 µM (active) in assay [13]; 7.45 µM (active) and 9.17 µM (active) in assay [7]; 27.2 µM (active) and 43.1 µM (active) in assay [8]; 9.06 µM (active) in [14]. Besides, in [9], the compound was called inactive.

Turning to `CCCN(CCOc1c(Cl)cc(Cl)cc1Cl)C(=O)n1ccnc1`, the compound was called inactive in assay [15], in [16] and in [5].

As to `CNC(=O)CSP(=S)(OC)OC`, the result in assay [2] was inactive.

`CNC(=O)Oc1cccc(N=CN(C)C)c1`: the AC50 in assay [16] is 0.67 µM (active); in [1], 12 µM (active). Also, the compound was classed as inactive in assay [17].

As for `CC(C)(C)C(O)/C(=C\c1ccc(Cl)cc1Cl)n1cncn1` (stereo unspecified), in assay [12], the compound was classed as inactive.

For the compound `O=C(Nc1ccccc1)Nc1cnns1`, the result in [16], in assay [1] and in assay [18] was inactive.

Take `Oc1ccc(Cl)cc1Cc1ccccc1`: the compound was called inactive in assay [19] and in [17]. The AC50 is 9.39 µM (active) in [12]; 38.2 µM (active) in assay [17]; 36.2 µM (active) and 38.3 µM (active) in assay [9]; 13.6 µM (active) in assay [6].
